Data published in PubChem BioAssay (Tox21).
Inconclusive results are not listed. The source made the active and inactive calls. Unless noted, calls come from the whole dose curve; as a rule, active = well fitted curve in the direction sought with a large enough effect in the repeat runs; inconclusive = weak or mixed curves; inactive = no such curve, though single readings can be large; an effect the other way counts as inactive or inconclusive. Non-standard residues stand in square brackets, D forms with d. Residues, ends and D or L forms follow the SMILES beside them. *: point of attachment. Sta = CC(C)C[C@H](N)[C@@H](O)CC(=O)O; Isovaleryl = CC(C)CC(=O)*

Columns and labels:
[1] = A CellTox Green Cytotoxicity Assay to monitor cytotoxicity in HepG2 cells - 24 hour (AID 1224878); note: nearly all actives have a fitted effect of over 45% in size
In short: (§1)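 Fluorescent DNA-binding dye, 600 HepG2 cells/well, 5 h preincubation then compound in DMSO; same plates read at 0–40 h, 37 C.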

[2] = A CellTox Green Cytotoxicity Assay to monitor cytotoxicity in HepG2 cells - 40 hour (AID 1224879); note: nearly all actives have a fitted effect of over 40% in size
In short: as §1

[3] = qHTS RealTime-Glo MT Cell Viability Assay in HEK293 cells - 0 hour (AID 1224880); note: top concentration of the series differs between compounds; nearly all actives have a fitted effect of over 45% in size
In short: (§2)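 Measured as luminescence from the same continuously cultured HEK293 wells at successive time points (0, 8, 16, 24, 32, 40 h) after compound addition. Reagent present from seeding; dosing at 5 h; incubation 37 C.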

[4] = A CellTox Green Cytotoxicity Assay to monitor cytotoxicity in HEK293 cells - 32 hour (AID 1224881); note: nearly all actives have a fitted effect of over 40% in size
In short: (§3)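 Homogeneous no-lysis format: HEK293 cell suspension mixed with CellTox Green reagent, seeded, incubated 5 h at 37 C/5% CO2, then dosed by pintool with compound in DMSO.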

[5] = A CellTox Green Cytotoxicity Assay to monitor cytotoxicity in HepG2 cells - 0 hour (AID 1224882); note: nearly all actives have a fitted effect of over 35% in size
In short: as §1

[6] = A CellTox Green Cytotoxicity Assay to monitor cytotoxicity in HepG2 cells - 32 hour (AID 1224883); note: nearly all actives have a fitted effect of over 50% in size
In short: as §1

[7] = A CellTox Green Cytotoxicity Assay to monitor cytotoxicity in HEK293 cells - 8 hour (AID 1224884); note: nearly all actives have a fitted effect of over 35% in size
In short: as §3

[8] = qHTS RealTime-Glo MT Cell Viability Assay in HEK293 cells - 24 hour (AID 1224886); note: top concentration of the series differs between compounds; nearly all actives have a fitted effect of over 50% in size
In short: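 Reads taken at 0, 8, 16, 24, 32 and 40 h from the same wells. HEK293 cells (600/well) carried RealTime-Glo reagents from seeding, with compound added after a 5 h settle at 37 C.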

[9] = qHTS RealTime-Glo MT Cell Viability Assay in HEK293 cells - 8 hour (AID 1224887); note: top concentration of the series differs between compounds; nearly all actives have a fitted effect of over 50% in size
In short: as §2

[10] = A CellTox Green Cytotoxicity Assay to monitor cytotoxicity in HEK293 cells - 16 hour (AID 1224888); note: nearly all actives have a fitted effect of over 35% in size
In short: as §3

[11] = qHTS RealTime-Glo MT Cell Viability Assay in HepG2 cells - 0 hour (AID 1224889); note: nearly all actives have a fitted effect of over 50% in size
In short: (§4)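 HepG2 suspension premixed with RealTime-Glo reagents is plated at 600 cells per well and left 5 h at 37 C/5% CO2. Compounds in DMSO then go in, and bioluminescence reflecting viable cell number is recorded over 40 h.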

[12] = A CellTox Green Cytotoxicity Assay to monitor cytotoxicity in HepG2 cells - 8 hour (AID 1224890); note: nearly all actives have a fitted effect of over 45% in size
In short: as §1

[13] = qHTS assay to identify small molecule antagonists of the estrogen receptor alpha (ER-alpha) signaling pathway using the BG1 cell line in the presence of 0.1 nM 17-beta-estradiol - cell viability counter screen (AID 1259241); note: nearly all actives have a fitted effect of over 40% in size
In short: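 Viability in VM7Luc4E2 cells after 22 hr compound exposure under 0.1 nM 17beta-estradiol stimulation, by CellTiter-Fluor.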

[14] = qHTS assay to identify small molecule antagonists of the androgen receptor (AR) signaling pathway using the MDA cell line in the presence of 0.5 nM R1881 - cell viability counter screen (AID 1259242); note: nearly all actives have a fitted effect of over 45% in size
In short: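 Human breast carcinoma MDA-kb2 cells, cultured without CO2, receive compounds alongside 0.5 nM (final) R1881 agonist. After 16 hr at 37C, viability is taken as live-cell protease signal.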

[15] = target: Estrogen receptor (Homo sapiens) (UniProt P03372); assay: qHTS assay to identify small molecule antagonists of the estrogen receptor alpha (ER-alpha) signaling pathway using the BG1 cell line in the presence of 0.1 nM 17-beta-estradiol (AID 1259244); note: nearly all actives have a fitted effect of over 50% in size
Chain of Estrogen receptor (Homo sapiens) (P03372 whole entry, looked up): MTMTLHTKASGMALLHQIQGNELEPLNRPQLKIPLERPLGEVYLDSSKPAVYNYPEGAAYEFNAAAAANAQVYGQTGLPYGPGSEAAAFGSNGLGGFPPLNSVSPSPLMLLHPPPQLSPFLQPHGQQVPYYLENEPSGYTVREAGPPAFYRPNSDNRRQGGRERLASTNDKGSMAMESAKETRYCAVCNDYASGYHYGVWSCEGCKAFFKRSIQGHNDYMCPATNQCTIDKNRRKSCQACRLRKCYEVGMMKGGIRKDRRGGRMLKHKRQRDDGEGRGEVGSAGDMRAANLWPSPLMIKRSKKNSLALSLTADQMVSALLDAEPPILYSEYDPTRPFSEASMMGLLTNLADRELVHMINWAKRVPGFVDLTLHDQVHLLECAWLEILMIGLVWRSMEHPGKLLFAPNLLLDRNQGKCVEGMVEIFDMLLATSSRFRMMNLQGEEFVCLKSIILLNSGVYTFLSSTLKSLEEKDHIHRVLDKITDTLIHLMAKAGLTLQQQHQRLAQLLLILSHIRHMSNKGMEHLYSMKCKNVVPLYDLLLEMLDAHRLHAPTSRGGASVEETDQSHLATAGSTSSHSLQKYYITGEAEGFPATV
In short: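 Seeding of stripped-serum-adapted VM7Luc4E2 cells, 24 h attachment, compound transfer, then 0.1 nM final 17beta-estradiol; after 22 h incubation, ONE-Glo reagent and luminescence reading.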

[16] = qHTS assay to identify small molecule HDAC inhibitors (AID 1259364)
In short: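 After a 2 hr compound incubation (37C, 5% CO2), HCT-116 cells seeded at 1,500/well the day before received HDAC-Glo reagent; signal read as luminescence after 30 min at room temperature.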

[17] = qHTS assay to identify small molecule HDAC inhibitors - cell viability counter screen (AID 1259365)
In short: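 Cytotoxicity was gauged in wild-type HCT-116 cells after a brief 2hr treatment with DMSO-dissolved compounds at 37C and 5% CO2, using CellTiter-Glo luminescence developed for 30min at room temperature.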

[18] = qHTS RealTime-Glo MT Cell Viability Assay in HepG2 cells - 16 hour (AID 1224885); note: nearly all actives have a fitted effect of over 50% in size
In short: as §4

[19] = target: Androgen receptor (Homo sapiens) (UniProt P10275); assay: qHTS assay to identify small molecule antagonists of the androgen receptor (AR) signaling pathway using the MDA cell line in the presence of 0.5 nM R1881 (AID 1259243); note: nearly all actives have a fitted effect of over 50% in size
Chain of Androgen receptor (Homo sapiens) (P10275 whole entry, looked up): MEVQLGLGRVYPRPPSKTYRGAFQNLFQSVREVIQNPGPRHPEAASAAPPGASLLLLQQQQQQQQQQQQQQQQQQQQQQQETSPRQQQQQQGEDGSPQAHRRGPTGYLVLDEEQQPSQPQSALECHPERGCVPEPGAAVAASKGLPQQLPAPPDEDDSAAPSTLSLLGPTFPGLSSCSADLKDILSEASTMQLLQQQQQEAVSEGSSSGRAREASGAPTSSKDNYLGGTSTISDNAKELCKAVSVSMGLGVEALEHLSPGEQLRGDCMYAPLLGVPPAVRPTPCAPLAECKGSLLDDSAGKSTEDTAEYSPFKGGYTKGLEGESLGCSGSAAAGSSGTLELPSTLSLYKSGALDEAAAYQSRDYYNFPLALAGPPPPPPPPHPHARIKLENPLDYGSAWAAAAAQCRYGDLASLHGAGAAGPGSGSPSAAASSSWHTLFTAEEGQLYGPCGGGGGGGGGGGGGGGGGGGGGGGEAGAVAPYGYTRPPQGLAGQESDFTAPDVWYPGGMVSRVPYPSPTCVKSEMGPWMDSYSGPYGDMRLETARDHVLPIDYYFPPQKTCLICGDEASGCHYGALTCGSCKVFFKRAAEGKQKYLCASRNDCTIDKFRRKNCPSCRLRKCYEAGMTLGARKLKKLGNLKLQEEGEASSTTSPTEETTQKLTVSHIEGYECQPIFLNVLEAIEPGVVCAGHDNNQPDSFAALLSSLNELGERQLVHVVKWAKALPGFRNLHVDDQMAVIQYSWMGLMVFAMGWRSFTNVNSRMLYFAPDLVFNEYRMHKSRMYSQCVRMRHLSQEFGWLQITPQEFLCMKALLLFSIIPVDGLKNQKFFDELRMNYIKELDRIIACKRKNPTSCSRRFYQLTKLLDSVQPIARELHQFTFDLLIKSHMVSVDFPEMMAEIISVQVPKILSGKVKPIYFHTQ
In short: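 Cells: MDA-kb2 (MMTV-luc). Stimulus: 0.5 nM R1881. Time: 16 hr, 37C, no CO2. Detection: ONE-Glo luminescence after 30 min at RT.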

[20] = qHTS assay to identify small molecule phospholipidosis (PLD) inducers (AID 1259344; active = well fitted curve in the direction sought with a large enough effect; an effect the other way counts as inactive or inconclusive)
In short: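 Accumulated phospholipid, stained red by LipidTOX during 24 h compound treatment of HepG2 cells at 37 C, is quantified from images as pit number and intensity, normalised per cell using Hoechst-stained nuclei.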
% is set by controls: 0 for no effect and ±100 for the full control effect.

CC(C)(C)C(=O)CC(=O)C(C)(C)C
inactive: Potency [1] | Potency [2] | Potency [3] | Potency [4] | Potency [5] | Potency [6] | Potency [7] | outcome [8] | outcome [9] | Potency [10] | Potency [11] | Potency [12] | outcome [13] | outcome [14] | outcome [15] | Potency [16] | outcome [17]

N#CC1(N)CCCCC1
inactive: Potency [1] | Potency [2] | Potency [3] | Potency [4] | Potency [5] | Potency [6] | outcome [18] | outcome [8] | outcome [9] | Potency [10] | Potency [11] | Potency [12] | outcome [13] | outcome [14] | outcome [15] | Potency [16] | outcome [17]

CCOC(=O)[C@H](CCc1ccccc1)N[C@H]1CS[C@H](c2cccs2)CN(CC(=O)O)C1=O
inactive: Potency [1] | Potency [2] | Potency [3] | Potency [4] | Potency [5] | Potency [6] | Potency [7] | outcome [8] | outcome [9] | Potency [10] | Potency [11] | Potency [12] | outcome [13] | outcome [14] | Potency [19] | Potency [20] | outcome [17]

O=C(O)P(=O)(O)O
inactive: Potency [1] | Potency [2] | Potency [3] | Potency [4] | Potency [5] | Potency [6] | Potency [7] | outcome [8] | outcome [9] | Potency [10] | Potency [11] | outcome [13] | outcome [14] | Potency [20] | Potency [16] | outcome [17]

N=C(N)N1CCc2ccccc2C1
inactive: cytotoxicity [1] -11.7% [at 6.97 µM] | cytotoxicity increase [2] -14.4% [at 6.97 µM] | activity change, negative = cytotoxicity [3] -0.804% [at 6.97 µM] | cytotoxicity increase [4] -11.6% [at 6.97 µM] | cytotoxicity increase [6] -12.5% [at 6.97 µM] | cytotoxicity increase [7] -15.6% [at 6.97 µM] | activity change, negative = cytotoxic [18] 0.556% [at 6.97 µM] | activity change, negative = cytotoxicity [8] 2.27% [at 6.97 µM] | activity change, negative = cytotoxicity [9] 2.38% [at 6.97 µM] | activity change [10] -13.7% [at 6.97 µM, hits give high values] | activity change, negative = cytotoxicity [11] -7.09% [at 6.97 µM] | cytotoxicity increase [12] -13.8% [at 6.97 µM] | activity change, negative = cytotoxicity [13] 9.23% [at 8.39 µM] | viability change, negative = cytotoxic [14] -5.28% [at 8.39 µM] | Potency [20] | activity change, negative = inhibition [16] 3.09% [at 8.39 µM] | activity change, negative = cytotoxicity [17] -4.02% [at 8.39 µM]

CCO/C=C1\N=C(c2ccccc2)OC1=O
inactive: Potency [1] | Potency [2] | Potency [3] | Potency [4] | Potency [5] | Potency [6] | Potency [7] | outcome [18] | outcome [9] | Potency [10] | Potency [11] | outcome [13] | outcome [14] | Potency [16]

Cc1cc(C)c(C)c(C)c1
inactive: Potency [1] | Potency [2] | Potency [3] | Potency [4] | Potency [5] | Potency [6] | Potency [7] | outcome [18] | outcome [9] | Potency [10] | Potency [11] | outcome [13] | outcome [14] | Potency [16] | outcome [17]

N=C(N)S(=O)O
inactive: Potency [1] | Potency [2] | Potency [3] | Potency [4] | Potency [5] | Potency [6] | Potency [7] | outcome [8] | outcome [9] | Potency [10] | Potency [11] | Potency [12] | outcome [13] | outcome [14] | outcome [15] | Potency [16]

CCCCN(CCCC)CCCCCCN(CCCC)CCCC
inactive: Potency [1] | Potency [2] | Potency [4] | Potency [5] | Potency [6] | Potency [7] | outcome [18] | outcome [9] | Potency [10] | Potency [11] | Potency [12] | outcome [13] | outcome [14] | Potency [16] | outcome [17]

O=P(O)(O)C(O)(Cc1cccnc1)P(=O)(O)O
inactive: Potency [1] | Potency [2] | Potency [4] | Potency [5] | Potency [6] | Potency [7] | outcome [8] | outcome [9] | Potency [10] | Potency [11] | Potency [12] | outcome [13] | outcome [14] | outcome [15] | Potency [20] | Potency [16] | outcome [17]

Cc1cccc(N)n1
inactive: Potency [1] | Potency [2] | Potency [4] | Potency [5] | Potency [6] | Potency [7] | outcome [18] | outcome [9] | Potency [10] | Potency [11] | Potency [12] | outcome [13] | outcome [14] | outcome [15] | Potency [16] | outcome [17]

C[C@@H](CN1CC(=O)NC(=O)C1)N1CC(=O)NC(=O)C1
inactive: Potency [1] | Potency [3] | Potency [4] | Potency [5] | Potency [6] | Potency [7] | outcome [18] | outcome [8] | outcome [9] | Potency [10] | Potency [11] | Potency [12] | outcome [13] | outcome [14] | Potency [19] | outcome [15] | Potency [20] | Potency [16] | outcome [17]

CC(C)CC(=O)N[C@H](C(=O)N[C@H](C(=O)N[C@@H](CC(C)C)[C@@H](O)CC(=O)N[C@@H](C)C(=O)N[C@@H](CC(C)C)[C@@H](O)CC(=O)O)C(C)C)C(C)C (Isovaleryl-VV[Sta]A[Sta]-OH)
inactive: Potency [1] | Potency [2] | Potency [4] | Potency [5] | Potency [6] | Potency [7] | outcome [18] | outcome [8] | outcome [9] | Potency [10] | Potency [11] | outcome [13] | outcome [14] | Potency [20] | Potency [16] | outcome [17]

CCCCCC(=O)CC
inactive: Potency [1] | Potency [2] | Potency [4] | Potency [5] | Potency [6] | Potency [7] | outcome [18] | outcome [8] | outcome [9] | Potency [10] | Potency [11] | Potency [12] | outcome [13] | outcome [14] | Potency [16]
